Molecules are shown by their SMILES. Results filed as inconclusive are left out. Active and inactive are the calls of the source. The call rests on the fitted dose curve; in most records, active means well fitted inhibition curve with a large enough effect in the signal ratio in the repeat runs, with a control signal flat; inconclusive means weak or mixed curves, or effect the other way; inactive means flat fitted curve, though single readings scatter; the % refers to the signal ratio.

40 compounds from PubChem BioAssay (Tox21) can be followed below.
On the % scale 0 is the no-effect control and ±100 the full control effect; potency means the concentration at half of the fitted maximal effect.

The target of this assay is D(2) dopamine receptor (Homo sapiens) (UniProt P14416). In words: Dopamine D2 receptor (DRD2) small molecule antagonists, cell-based qHTS assay (AID 1963595). To be noted: HEK293-DRD2 cAMP HTRF antagonist mode; series mostly up to 92.4 µM; activity change, negative = inhibition: at the top concentration. The source says: National Center for Advancing Translational Sciences [NCATS]
Chain of D(2) dopamine receptor (Homo sapiens) (P14416 whole entry, looked up): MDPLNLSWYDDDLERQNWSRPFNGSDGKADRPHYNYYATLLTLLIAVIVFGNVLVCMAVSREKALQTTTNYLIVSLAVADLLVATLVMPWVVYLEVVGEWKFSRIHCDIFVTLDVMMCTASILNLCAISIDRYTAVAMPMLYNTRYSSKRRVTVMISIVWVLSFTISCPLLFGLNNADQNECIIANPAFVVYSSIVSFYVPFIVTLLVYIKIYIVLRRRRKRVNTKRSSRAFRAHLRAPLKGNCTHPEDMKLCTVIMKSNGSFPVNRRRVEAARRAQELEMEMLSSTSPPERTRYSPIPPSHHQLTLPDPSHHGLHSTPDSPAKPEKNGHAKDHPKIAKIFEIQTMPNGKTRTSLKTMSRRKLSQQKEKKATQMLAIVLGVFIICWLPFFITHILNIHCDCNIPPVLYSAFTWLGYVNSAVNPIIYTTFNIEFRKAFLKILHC
Division of Preclinical Innovation [DPI]
U.S. Environmental Protection Agency [EPA]
National Institutes of Environmental Health Sciences [NIEHS]
National Toxicology Program [NTP]
U.S. Food and Drug Administration [FDA]
DRD2 is the D2 subtype of the dopamine receptor, which is coupled to Gi subtype of G protein-coupled receptor. This G protein-coupled receptor inhibits adenylyl cyclase activity. The DRD2-HEK293 cell line stably expressing D2 dopamine receptor can be used for screening agonists and antagonists of interactions between D2 and its ligands. The Hek293-DRD2 cAMP assay is based on HTRF technology. It measures changes of cAMP accumulation in response to Gi coupled GPCR activation or inhibition.
Tox21 Assay Protocol Summary:
DRD2-Hek293 cells were dispensed at 600 cells/3uL/well in 1536-well white plates using a Multidrop Dispenser. After the assay plates were incubated at a 37 C/5% CO2 incubator for 24 h, 1 uL of Ro20-1724 at final concentration of 0.1 mM was transferred to the assay plate by a Flying Reagent Dispenser. Following Ro20-1724 addition, 23 nL of compound dissolved in DMSO, positive controls or DMSO only was added to the assay plates via Wako pintool station. The assay plates were incubated at room temperature for 10 min. Next, 1 uL of mixture of NKH477 (final concentration at 200 nM) and quinpirole (final concentration at 12 nM) was added into the plates. After the assay plates were incubated at room temperature for an additional 30 min, 2.5 ul/well of cAMP-d2 and 2.5 ul/well of anti-cAMP-cryptate were added respectively into the assay plates using a Flying Reagent Dispenser. The plates were incubated at room temperature for 1 h. The fluorescence intensity in the plates was measured at 340 nm excitation and 665 & 620 nm emission by an Envision plate reader.
Regarding `N#CC(O)c1ccccc1` (stereo not given), the “activity change, negative = inhibition” value is 11.4% (inactive).
On to `CN(C1CCCCC1)C1CCCCC1`, for which the “activity change, negative = inhibition” value was -11.2% (inactive).
On the same count and under the same terms, with `C=CCN1CC[C@]23c4c5ccc(O)c4O[C@H]2C(=O)CC[C@@]3(O)[C@H]1C5` the figure was -5.82% [at 42.5 µM] (inactive); with `[O-][Br+2]([O-])O`, -0.825% [at 42.5 µM] (inactive).
Consider `CC1(C)C(C(=O)OC(C#N)c2cccc(Oc3ccccc3)c2)C1(C)C` (stereo not given), for which the Potency entry is “inactive”.
Take `OC(c1ccccc1)(c1ccccc1)C1CCNCC1`: the “activity change, negative = inhibition” value was 2.05% [at 42.5 µM] (inactive).
For `CCC(C)Br` (stereo not given), the “activity change, negative = inhibition” value was -2.39% (inactive).
On to `O=C(O)C(F)(F)C(F)(F)C(F)(F)C(F)(F)C(F)(F)F`, for which the “activity change, negative = inhibition” value was 15.6% (inactive).
The same measure, in the same setting: then `NC1=NC(=O)C(c2ccccc2)O1` (stereo not given), with 14.7% [at 42.5 µM] (inactive); and `Oc1cc(Cl)cc(Cl)c1`, with -0.367% (inactive); and `O=C(O)c1ccc2[nH]cc(CCCCN3CC=C(c4ccccc4)CC3)c2c1`, with -0.893% [at 42.5 µM] (inactive).
In the case of `Oc1c(I)cc(I)cc1I`, the “activity change, negative = inhibition” value was 0.823% (inactive).
`CCOP(=S)(OCC)SCn1nnc2ccccc2c1=O`: the “activity change, negative = inhibition” value is 5.27% (inactive).
In the case of `CC(=O)NC1CCSC1=O` (stereo not given), the “activity change, negative = inhibition” value was -11.3% [at 42.5 µM] (inactive).
Same read-out and setting: with `CN1CCN(C(=O)O[C@H]2c3nccnc3C(=O)N2c2ccc(Cl)cn2)CC1` the figure was 1.74% [at 42.5 µM] (inactive).
On the same count and under the same terms, with `CCNC(=O)NC(=O)/C(C#N)=N/OC` the figure was 11.7% (inactive); with `C[C@H](CN1CCOCC1)C(C(=O)N1CCCC1)(c1ccccc1)c1ccccc1`, -5.46% (inactive); with `CCCSC(=O)N(CCC)CCC`, 2.69% (inactive).
`O=[N+]([O-])c1cccc(CCl)c1`: the “activity change, negative = inhibition” value is -3.76% (inactive).
As to `C[C@@H]1CC[C@H]2[C@@H](C)C(=O)O[C@@H]3O[C@@]4(C)CC[C@@H]1[C@]32OO4`, the “activity change, negative = inhibition” value was 10.9% [at 42.5 µM] (inactive).
Still for that read-out and setting: with `CCC1(c2ccccc2)C(=O)N=C(O)NC1=O` (stereo not given) the figure was 12.7% (inactive).
For `CC(=O)[O-].CC(=O)[O-].O.O.[Zn+2]`, the “activity change, negative = inhibition” value is 1.34% (inactive).
On the same count and under the same terms, then `N[C@@H]1C[C@H]1c1ccccc1`, with -3.66% [at 42.5 µM] (inactive); and `CC[C@H](C)[C@H]1O[C@]2(C=C[C@@H]1C)C[C@@H]1C[C@@H](C/C=C(\C)[C@@H](O[C@H]3C[C@H](OC)[C@@H](O[C@H]4C[C@H](OC)[C@@H](O)[C@H](C)O4)[C@H](C)O3)[C@@H](C)/C=C/C=C3\CO[C@@H]4[C@H](O)C(C)=C[C@@H](C(=O)O1)[C@]34O)O2`, with -7.74% [at 42.5 µM] (inactive); and `Cc1ccc2c(c1)C1CN(C)CCC1N2` (stereo not given), with -2.92% [at 18.9 µM] (inactive).
As for `O=[N+]([O-])c1ccc(O)c([N+](=O)[O-])c1`, the Potency result is “inactive”.
As for `CC(C)CC(N(C)C)C1(c2ccc(Cl)cc2)CCC1` (stereo not given), the “activity change, negative = inhibition” value is -12.9% [at 42.5 µM] (inactive).
Same read-out and setting: with `C[C@@H](Oc1ccc(Cl)cc1Cl)C(=O)O` the figure was 4.19% (inactive); with `CC(CC(C(N)=O)(c1ccccc1)c1ccccc1)N(C)C` (stereo not given), 18.9% [at 42.5 µM] (inactive).
For the compound `Nc1ccc2c(c1)Cc1ccccc1-2`, the “activity change, negative = inhibition” value is -2.63% (inactive).
On the same count and under the same terms, with `N#CSCc1ccccc1` the figure was -10.9% (inactive).
Same read-out and setting: then `CCC(COC(=O)c1cc(OC)c(OC)c(OC)c1)(c1ccccc1)N(C)C` (stereo not given), with -19.7% [at 42.5 µM] (inactive); and `CCC1(c2ccccc2)C(=O)NC(=O)NC1=O`, with -1.5% (inactive).
The same measure, in the same setting: then `COC(C)(C)CCC[C@H](C)C/C=C/C(C)=C/C(=O)OC(C)C`, with -3.4% (inactive); and `COP(N)(=S)OC`, with -1.41% (inactive); and `O=C(CCCCl)c1ccc(F)cc1`, with 5.6% [at 42.5 µM] (inactive).
Regarding `c1ccc2cc3c(cc2c1)-c1cccc2cccc-3c12`, the “activity change, negative = inhibition” value is 2.26% (inactive).
On the same count and under the same terms, with `Cc1cc2c3c(c1)C(c1ccccc1)=N[C@@H](NC(=O)c1ccncc1)C(=O)N3CC2` the figure was 0.436% (inactive); with `O=[N+]([O-])c1cccc2cccc([N+](=O)[O-])c12`, 0.227% (inactive).
Regarding `[Hg+2].[I-].[I-]`, the Potency was 27.3 µM (active).
